In all, about 5,500 compounds went through this assay and about 2,000 (36%) were called active. Not shown: some 18% with an inconclusive outcome. Cut-off read from the data, not from the text of the source: active = normalized growth mostly below about 0.91 (no sharp cut-off); inconclusive = no clear call, values can overlap the other calls; inactive = mostly above about 0.92. Some of the results follow.
Assay: chemical genetic growth profiling, strain panel (AID 1159580);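 note: tested at 20 µM; growth read once vehicle control cultures reached saturation at 30 °C; 1 = growth at the plate median or of vehicle wells; lower values mean less growth of the strain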
Settings: S. cerevisiae deletion strains, growth OD

Measured: normalized growth

C[C@H](CCC(=O)O)[C@H]1CCC2C3C(CC[C@@]21C)[C@@]1(C)CC[C@@H](O)C[C@H]1C[C@H]3O (stereo partly drawn)
active: locus YLR262C, strain YPT6 (second series), hits give low values 0.799 | locus YOL147C, strain pex11, hits give low values 1.07 [resistant] | locus YOR231W, strain MKK1, hits give low values 0.849
inactive: locus YJR043C, strain POL32, hits give low values 0.999 | locus YJR066W, strain TOR1, hits give low values 0.862 | locus YJR075W, strain HOC1, hits give low values 1.04 | locus YKL009W, strain mrt4, hits give low values 0.9 | locus YKL068W, hits give low values 1.03 | locus YKL085W, strain MDH1 (second series), hits give low values 1.03 | locus YKL085W, strain MDH1, hits give low values 1.03 | locus YKL160W, strain elf1, hits give low values 0.974 | locus YKR001C, strain vps1, hits give low values 1.09 | locus YKR026C, strain gcn3, hits give low values 1.03 | locus YKR091W, strain srl3, hits give low values 1.01 | locus YLL001W, strain dnm1, hits give low values 0.991 | locus YLL026W, hits give low values 1.02 | locus YLL041C, strain sdh2, hits give low values 1.03 | locus YLR027C, strain aat2, hits give low values 1.01 | locus YLR039C, strain RIC1, hits give low values 1.02 | locus YLR058C, strain SHM2, hits give low values 1.01 | locus YLR102C, strain apc9, hits give low values 1.05 | locus YLR113W, strain HOG1, hits give low values 0.923 | locus YLR221C, strain rsa3, hits give low values 0.954 | locus YLR258W, strain gsy2, hits give low values 0.996 | locus YLR262C, strain YPT6, hits give low values 0.99 | locus YLR268W, strain sec22, hits give low values 1.03 | locus YLR320W, strain mms22, hits give low values 0.955 | locus YLR330W, strain CHS5, hits give low values 1.04 | locus YLR342W, strain FKS1 (second series), hits give low values 1.04 | locus YLR342W, strain FKS1, hits give low values 1 | locus YLR357W, strain rsc2, hits give low values 1.09 | locus YLR370C, strain arc18, hits give low values 0.993 | locus YLR371W, strain rom2, hits give low values 1.07 | locus YLR384C, strain iki3, hits give low values 1.01 | locus YLR418C, strain cdc73, hits give low values 1.03 | locus YML016C, strain PPZ1, hits give low values 1.02 | locus YML032C, strain rad52, hits give low values 1.02 | locus YML120C, strain ndi1, hits give low values 0.962 | locus YML124C, strain tub3, hits give low values 1.05 | locus YMR058W, strain fet3, hits give low values 1.01 | locus YMR078C, strain ctf18, hits give low values 1.08 | locus YMR125W, strain sto1, hits give low values 1.04 | locus YMR129W, hits give low values 1.01 | locus YMR205C, strain PFK2, hits give low values 0.989 | locus YMR223W, strain ubp8, hits give low values 1.01 | locus YMR231W, strain pep5, hits give low values 0.993 | locus YMR263W, strain SAP30, hits give low values 1.02 | locus YMR307W, strain GAS1, hits give low values 1.1 | locus YNL067W, strain RPL9B, hits give low values 0.999 | locus YNL071W, strain lat1, hits give low values 1.01 | locus YNL153C, strain GIM3, hits give low values 1 | locus YNL183C, strain NPR1, hits give low values 0.854 | locus YNL209W, strain ssb2, hits give low values 1.02 | locus YNL233W, strain BNI4, hits give low values 1.05 | locus YNL248C, strain rpa49, hits give low values 1.01 | locus YNL250W, strain rad50, hits give low values 1.03 | locus YNL271C, strain bni1, hits give low values 1.01 | locus YNL298W, strain CLA4, hits give low values 0.977 | locus YNL307C, strain MCK1, hits give low values 1.04 | locus YNL322C, strain KRE1 (second series), hits give low values 1.02 | locus YNL322C, strain KRE1, hits give low values 1.03 | locus YNR049C, strain mso1, hits give low values 1.01 | locus YNR052C, strain pop2, hits give low values 0.994 | locus YOL012C, strain htz1 1.83 | locus YOR001W, strain rrp6, hits give low values 0.979 | locus YOR061W, strain CKA2, hits give low values 1.06 | locus YOR069W, strain VPS5, hits give low values 1.03 | locus YOR070C, strain gyp1, hits give low values 1.01 | locus YOR080W, strain dia2, hits give low values 1.02 | locus YOR083W, strain WHI5, hits give low values 0.971 | locus YOR106W, strain vam3, hits give low values 0.928 | locus YOR136W, strain idh2, hits give low values 1.06 | locus YOR144C, strain elg1, hits give low values 1.04 | locus YOR184W, strain ser1, hits give low values 1.01 | locus YOR265W, strain rbl2, hits give low values 1.01 | locus YOR270C, strain vph1, hits give low values 0.964 | locus YOR290C, strain snf2, hits give low values 0.979 | locus YOR316C, strain cot1, hits give low values 1.05 | locus YPL051W, strain arl3, hits give low values 0.978 | locus YPL078C, strain atp4, hits give low values 0.982 | locus YPL106C, strain sse1, hits give low values 1.08 | locus YPL240C, strain hsp82, hits give low values 1.01 | locus YPL256C, strain CLN2, hits give low values 0.952 | locus YPR119W, strain clb2, hits give low values 1.03 | locus YPR141C, strain kar3, hits give low values 1.06 | locus YPR163C, strain tif3, hits give low values 1.06 | locus YPR167C, strain met16, hits give low values 1.05 | strain wtn01, hits give low values 1.06
